RTF Ca sens inh – cardiac RTF calcium desensitization | inhibition, % at 7.15 µM | 0.12% of 340,000 active | P19429+P45379 | IANBD-labeled cardiac RTF, Ca2+ fluorescence;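 active = inhibition above the mean inhibition of all tested compounds plus 3 SD, cut at about 17% in these data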;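 note: assay run at fixed EC70 calcium of 1.6 mM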
C-LANA FP – blocks KSHV LANA C-terminal domain binding to DNA | MBP-C-LANA/FAM-LBS DNA binding, fluorescence polarization | inhibition, % at 9 µM | 0.078% of 340,000 active | AID 504423;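 active = highest replicate inhibition at or above 60% at 9 µM, even if other replicates fall short; inactive = all replicates below 60% inhibition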
RTF Ca sens act – increases calcium sensitivity of human cardiac regulated thin filaments. P19429+P45379. IANBD-labeled TnC RTF fluorescence at EC20 calcium; 0% EC20 calcium, 100% full calcium. activation, % at 7.2 µM. 0.24% of 340,000 active. AID 493008;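 active = activation above the mean over all tested compounds plus 3 SD, cut at about 30% in these data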;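 note: rise in fluorescence read as greater calcium sensitivity of cardiac thin filaments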
Keap1-Nrf2 PPI – disrupts human Keap1 binding to Nrf2 peptide. Keap1 Kelch-Nrf2 peptide fluorescence polarization, 1536-well. AID 504523. inhibition, % at 9.4 µM. 0.15% of 340,000 active; in the data active = inhibition above about 12%;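 note: human Keap1 Kelch domain with fluorescein labeled Nrf2 9mer peptide probe; higher means more block of Keap1 binding to Nrf2 peptide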
Large screens that a line does not name were inactive. Compounds with a hit are over-represented: about 0.5% of the library has one in this group of screens.

Cc1nn2c(N)c(-c3ccccc3)cnc2c1-c1ccccc1	none
CC(=O)N1CC(=O)N(c2ccccc2)C1=O	none
CN(C)/C=C1\C=C2C(=O)c3ccccc3N2C1=O	C-LANA FP active, RTF Ca sens act active, Keap1-Nrf2 PPI active
CCCCCc1nnc(NC(=O)NS(=O)(=O)c2ccc(C)cc2)s1	none
O=C(COC(=O)c1c2c(nc3ccccc13)/C(=C/c1ccco1)CC2)NC1CCCC1	RTF Ca sens inh 17
Cc1cc(O)c(C=O)c2c1C(=O)Oc1c(CO)c(O)c3c(c1O2)C(O)OC3=O (stereo unspecified)	RTF Ca sens inh 30, C-LANA FP 118, Keap1-Nrf2 PPI 47
C/C(=C/CCC(C)(O)C1CC[C@@]2(C)[C@@H]3CC=C4[C@@H](CC[C@H](O[C@H]5O[C@@H](CO)[C@H](O)[C@@H](O)[C@@H]5O)C4(C)C)[C@]3(C)C(=O)C[C@]12C)CO[C@@H]1O[C@H](CO)[C@@H](O)[C@H](O)[C@H]1O (stereo partly specified)	none
COc1ccc(N/C=C2\CCOC2=O)cc1	none
Cn1cc(C=O)c2cc(F)ccc21	none
CCOc1ccc2ccccc2c1/C=N/NC(=O)c1ccncc1	none
Cc1cc(=O)oc2cc(OC(C)C(=O)NC3(C#N)CCCCC3)ccc12 (stereo unspecified)	none
CN(C)c1ccc(/C=C/c2nc3ccccc3c(=O)n2CCO)cc1	RTF Ca sens act 38
CNc1ccc(C(=O)OCC(=O)Nc2ccnn2C(C)C)cc1[N+](=O)[O-]	none
Nc1c(C(=O)NCC2CCCO2)sc2nc3c(c(-c4ccco4)c12)CC/C3=C\c1ccco1 (stereo unspecified)	RTF Ca sens inh 25
CN(C(=O)COC(=O)C1=COCCO1)C1(C#N)CCCCC1	none
O=C(COc1ccc(Br)cc1)OCCN1CCCCC1	none
CCc1ccc(Nc2n[n+](-c3ccccc3)c(-c3ccc(N(CC)CC)cc3)s2)cc1	RTF Ca sens act 33
COc1cc2c3nnc(-c4ccc(F)cc4)c-3cn(Cc3ccc(F)cc3)c2cc1OC	none
CCN1CCN(Cc2c(O)ccc3c2O/C(=C\C=C\c2ccccc2)C3=O)CC1	RTF Ca sens act 140
COc1ccccc1/C=C/C=C1\Oc2c(ccc(O)c2CN2CCN(CCO)CC2)C1=O	RTF Ca sens act 239
Oc1cc2c(cc1O)[C@H]1c3ccc(O)c(O)c3OC[C@@]1(O)C2	none
N#CC1(NC(=O)COC(=O)C2=COCCO2)CCCCC1	Keap1-Nrf2 PPI 194 (no result: C-LANA FP)
Cc1cc(Br)c2c(c1)C(O)(N1CCCCC1C)C(=O)N2 (stereo unspecified)	RTF Ca sens act 30
C/C(=N\NC(=O)c1ccncc1)c1cc2ccccc2oc1=O	none
N#CCn1c(CN2CCCC2)nc2ccccc2c1=O	none
Cc1cc(C)c(NC(=O)c2cccc3c2C(=O)N(C2CCCCC2)C3)c(C)c1	none
CC(C)c1ccc(/C=C2\SC(=O)N(CC(=O)NC3C=CS(=O)(=O)C3)C2=O)cc1 (stereo unspecified)	none
CCN1/C(=C/C=C2/SC(=Nc3cccc4ncccc34)N(C)C2=O)Sc2ccccc21	RTF Ca sens act 41
O=C(CSC1=NNC(c2ccccn2)S1)Nc1ccccc1 (stereo unspecified)	none
CC1([N+](=O)[O-])COC2(CCCCC2)OC1	none
COc1ccc(C(=O)/C=C2\Sc3ccccc3N2C)cc1	none (no result: RTF Ca sens inh, RTF Ca sens act)
COc1ccc(-n2nnnc2SCC(=O)N(C)C2CCS(=O)(=O)C2)cc1 (stereo unspecified)	none
CCN(CC)C(=O)Cn1nc(-c2ccc(Cl)cc2)c2ccccc2c1=O	none
O=C1c2ccccc2NC(c2cn[nH]c2-c2ccc(Cl)cc2)N1O (stereo unspecified)	Keap1-Nrf2 PPI 12
CC(=O)Oc1ccc(N2C(=O)C3C(C2=O)C(C(=O)c2ccc(Cl)cc2)N2CCCC32)cc1 (stereo unspecified)	RTF Ca sens act 45
CCN(CC(=O)Nc1c(F)cccc1F)C(=O)C1CCN(S(=O)(=O)c2ccccc2C(=O)OC)CC1	none
Cc1ccc(C)c(OCC(O)CNC2CCCC2)c1 (stereo unspecified)	none
Nc1c(/C=C2/C=CC(=O)C(O)=C2)c(=O)nc2sc(CC(=O)N3CCCCC3)nn12	C-LANA FP 108
CC(C)(C)OC(=O)C[C@H]1C/C=C\C[C@H](CC(=O)NCCO)C(=O)N[C@@H](c2ccccc2)COC1=O	none
NC(=O)c1sc2nc3c(c(-c4ccco4)c2c1N)CCCC3	none
N#C/C(=C\c1ccc(N2CCCCC2)o1)C(N)=O	RTF Ca sens act 56
CCOc1ccc(S(=O)(=O)Nc2cc(NS(=O)(=O)c3ccc(OCC)cc3)cc(C(=O)O)c2)cc1	Keap1-Nrf2 PPI 22
CCN(CC)c1ccc(-c2sc(Nc3ccccc3)n[n+]2-c2ccc(F)cc2)cc1	RTF Ca sens act 31
CCOc1cc(C)nc(N2CCC(C(=O)NCC3CCCO3)CC2)n1 (stereo unspecified)	none
O=C(O)Cc1c[nH]c2cccc(O)c12	C-LANA FP 102
COC1=C/C(=C/c2c(N)n3nc(CC(=O)N4CCCC4)sc3nc2=O)C=CC1=O	none

Bioassay records deposited in PubChem BioAssay by several laboratories.
